From the supplement of paper PMC6555819

Assays:
Experiment in all cases: PBM binding z-score (relative to random genomic background probes); higher = stronger binding; sequences stand for … in GC…GCGATTGACAGCGTAGAATGAAGG
[1] = test system: PPARg:RXRa DBDmut IVT, anti-RXR (DBD mutation: RXRa K156A/R161A, NR concentration 270 nM, RXRa partner concentration 90 nM)
Procedure, shortened: (§1)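 Custom Agilent 4×180K protein-binding microarrays carried double-stranded probes. Their 34-nt variable regions held direct-repeat seeds, single-nucleotide variants, half-site ablations and random human genomic background sequences. Arrays were incubated 1 h with ligand-free nuclear receptor dimers in PBS pH 7.4, 2% milk, 0.02% Triton X-100, 1 mM DTT, 0.2 mg/mL BSA and 0.4 mg/ml salmon testes DNA. Antibodies against each partner (one per run) detected binding, and scanned fluorescence was regression-normalized. Binding z-scores use random background probes as reference.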

[2] = test system: PPARg:RXRa IVT, anti-PPARg (NR concentration 270 nM, RXRa partner concentration 90 nM)
Procedure, shortened: as §1

[3] = test system: PPARg DBDmut:RXRa IVT, anti-PPARg (DBD mutation: PPARg1 K132A/R137A, NR concentration 270 nM, RXRa partner concentration 90 nM)
Procedure, shortened: as §1

[4] = test system: PPARg DBDmut IVT, anti-PPARg (DBD mutation: PPARg1 K132A/R137A, NR concentration 270 nM)
Procedure, shortened: as §1

[5] = test system: PPARg homodimer (NR concentration 180 nM)
Procedure, shortened: as §1

[6] = test system: PXR:RXRa (NR concentration 270 nM, RXRa partner concentration 90 nM)
Procedure, shortened: as §1

[7] = test system: PXR homodimer (NR concentration 270 nM)
Procedure, shortened: as §1

[8] = test system: RARa:RXR (NR concentration 270 nM, RXRa partner concentration 90 nM)
Procedure, shortened: as §1

[9] = test system: RARa homodimer (NR concentration 270 nM)
Procedure, shortened: as §1

[10] = test system: RARb:RXRa (NR concentration 270 nM, RXRa partner concentration 90 nM)
Procedure, shortened: as §1

Row | Sequence | PBM binding z-score [1] | PBM binding z-score [2] | PBM binding z-score [3] | PBM binding z-score [4] | PBM binding z-score [5] | PBM binding z-score [6] | PBM binding z-score [7] | PBM binding z-score [8] | PBM binding z-score [9] | PBM binding z-score [10]
1 | GGAACGAGGACAAAGTTGATAGCATCTGTCGACG | 1.35 | 1.44 | -0.283 | -0.95 | -0.0718 | -0.043 | -0.312 | 0.0802 | 0.0714 | 0.942
2 | ACAGACAGGTGATGACGGTAACTCAGGCTATCAT | 0.226 | 0.0775 | -0.319 | -0.184 | -0.306 | -0.319 | -0.0472 | -0.196 | 0.273 | 0.237
3 | GATACAGGGTCAGCTAGAGGCCAGAGGATGGAAA | 1.05 | 2.27 | 0.0573 | -0.276 | 2.33 | 3.12 | -0.127 | 4.59 | 0.2 | 4.17
4 | TAGCCTAAGTCATTGGGCCAGTATAGTACGCATC | -0.775 | -0.00957 | -0.0162 | -1.02 | -0.452 | -0.441 | -0.814 | -0.394 | -0.564 | 0.068
5 | ACTAGCCGGCCAAGTTTGGGTCACTCAAACAAAG | -0.561 | 0.67 | -0.942 | -0.912 | 0.449 | 0.729 | -0.476 | 1.25 | -0.454 | 1.5
6 | CAAATTAGGTCACAGAGGTCAAAGTCCGTGCGTA | 8.01 | 8.49 | 2.82 | 1.45 | 5.32 | 6.74 | 11.4 | 7.4 | 3.41 | 5.27
7 | CCTTACGGGTCACTGACAGGTTTTAGCATTTGGA | 3.46 | 3.56 | 0.228 | 0.218 | 2.26 | 2.98 | -0.502 | 4.09 | 1.06 | 3.88
8 | ATATGTAGGTTACATCCGCGTCATTCAGGCTATG | 7.33 | 7.28 | 2.01 | 1.99 | 0.907 | 0.229 | 0.0394 | 0.412 | 0.447 | 0.941
9 | TCTATTAGTTGAATAGGGCAACCGAAACAGCGGA | 2.01 | 1.19 | 0.574 | 0.929 | 0.658 | 0.411 | 0.0472 | 0.67 | 0.29 | 1.13
10 | GCGACGGGGGCATCAGCAGGTTACCATAACTTAA | 1.76 | 4.14 | 7.32 | 9.29 | 1.83 | 3.29 | 0.826 | 3.42 | -0.447 | 3.16
11 | GCGACCGGGGCATCAGCAGGTTACCATAACTTAA | 0.0389 | 0.384 | -1.59 | -1.19 | 0.373 | 0.411 | -0.173 | 0.981 | -0.42 | 1.3
12 | TATACAGGGTCAAAGGCCATAGTACGAATGTCGA | 2.29 | 5.22 | 3.81 | 1.65 | 2.99 | 4.83 | 0.657 | 6.64 | 1.1 | 4.56
13 | CTCGAAAGCTCGTGCTCAGGTGAGTATACCAAAC | -0.844 | -0.272 | -1.04 | -0.415 | -0.882 | -0.746 | -0.669 | -0.62 | -1.18 | -1.07
14 | CATACAGGGTCAGCTAGGCCGGAGTAGGGACGGC | 0.767 | 2.06 | 0.399 | 0.204 | 1.63 | 1.76 | -0.278 | 2.9 | 0.038 | 3.87
15 | CCGACTGTGGCAGAAAGGTTACCATACCATCCGG | 0.332 | 0.812 | -0.741 | -1.03 | 0.662 | 0.984 | -0.427 | 1.47 | -0.0301 | 1.45
16 | TTACCAAGGTGAAGGTCGTTCATCCCTCTGTAGA | 1.8 | 3.39 | -0.313 | 0.687 | 0.597 | 1.9 | 0.214 | 1.55 | -0.144 | 2.54
17 | AGTCAAACTTCACTAGGTAACGTAAGATTCAGCT | 1.97 | 2.66 | 0.854 | 1.24 | 0.579 | -0.238 | 0.241 | -0.00905 | -0.136 | 0.174
18 | TCTTGTAGATCAAGCAAGTTAAGAAAGCCTGAGT | 1.73 | 0.172 | -0.613 | -0.0624 | -0.466 | 0.15 | 0.419 | 0.014 | -0.373 | 0.115
19 | TACCCTAGGTCATGCGGGCCAGTATAGTGTCGGC | 1.96 | 3.63 | 0.136 | -0.0789 | 0.581 | 1.72 | 0.593 | 2.37 | 0.299 | 3.93
20 | TCGAGTAGATTAGGGGCATTCAGAATGGCGTCGA | 0.671 | -0.44 | -1.09 | -1.25 | -0.958 | 0.158 | -0.306 | -0.0495 | -1.16 | 0.182
21 | ACCTACGGGTCAACGAGGTTATAGCACGCGTATA | 1.41 | 2.79 | 0.196 | 0.0693 | 3.53 | 5.22 | 3.27 | 5.3 | 0.837 | 4.05
22 | GGAACGAGGGCATAGTTGATAGCATCTGTCGACG | 2.46 | 2.41 | -0.0516 | -0.265 | 0.109 | 0.17 | -0.0429 | 0.19 | -0.571 | 1.39
23 | TCTTGTAGATCAGCAGGATAAGAAAGCTGGCCAA | 1.55 | 0.124 | 0.2 | -0.242 | -1.15 | -0.413 | -0.584 | -0.151 | -0.239 | -0.505
